High-throughput results: PubChem, The Scripps Research Institute Molecular Screening Center
Compounds with a hit are over-represented: about 4.8% of the library has one in this group of screens.
DAX1 inh-1 – NR0B1 (DAX1) inhibition; inhibition, % at 6.75 µM; P51843; actives 0.99% (n = 340,000); AID 504766; HEK293 Gal4-DAX1 luciferase reporter, luminescence;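 active means inhibition above the mean over all tested compounds plus 3 SD, cut at about 4.2% in these data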;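 further: inhibition shows as a rise in luminescence from relieved DAX1 repression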
Target sequence (P51843 207-470 limits assumed): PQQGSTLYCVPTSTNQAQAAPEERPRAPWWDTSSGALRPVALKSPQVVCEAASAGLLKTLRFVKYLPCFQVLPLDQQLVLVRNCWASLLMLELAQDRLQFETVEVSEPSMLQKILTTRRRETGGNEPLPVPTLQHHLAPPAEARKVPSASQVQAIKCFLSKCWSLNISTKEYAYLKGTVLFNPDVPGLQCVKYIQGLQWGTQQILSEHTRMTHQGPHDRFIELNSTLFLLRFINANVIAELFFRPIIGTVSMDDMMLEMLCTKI
hcDAF-12 act – H. contortus DAF-12 activation, primary screen. activation, % at 6.8 µM. HEK293 hcDAF-12 lit1-tk-luc reporter, luminescence; 0% DMSO, 100% Δ7-dafachronic acid. actives 1.4% (n = 370,000);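 active means activation above the mean of all tested compounds plus 3 SD, cut at about 5.5% in these data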
hgDAF-12 ag – activates the H. glycines DAF-12 receptor ligand-binding domain | HEK293 GAL4-hgDAF12 UAS-luciferase reporter, agonist luminescence; normalized to butyrate control | actives 1.8% (n = 370,000) | activation, % at 6.8 µM;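 active means activation above a cutoff set at the mean of all screened compounds plus 3 SD, cut at about 10% in these data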
ssDAF12 agonist – S. stercoralis DAF-12 activation, primary screen | HEK293 ssDAF-12/GRIP1 lit1-tk-luc reporter, luminescence; % of 3 µM dafachronic acid response | activation, % at 6.8 µM | actives 1% (n = 370,000);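 active means activation above the mean over all tested compounds plus 3 SD, cut at about 0.9% in these data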
DAX1 inh-2 – inhibitors of DAX1 repression of SF-1 activated StAR promoter | inhibition, % at 6.8 µM | actives 1.1% (n = 370,000) | HEK293T StAR-luciferase reporter, SF-1/DAX-1 repression relief;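 active means inhibition above the mean over all tested compounds plus 3 SD, cut at about 3.6% in these data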;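 further: higher inhibition means more luminescence from relief of DAX-1 repression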
SMARCA2 activ – SMARCA2 function activation, primary screen; MG213 cells, MMTV-luciferase reporter, dexamethasone, overnight; activation, % at 9.1 µM; AID 652017; actives 1% (n = 370,000); in the data active means activation above about 7.8%
Numbers stand for hits.

Screening Cc1ccc(NC(=O)C2CCN(c3ncccn3)CC2)cc1C returned hcDAF-12 act inactive, hgDAF-12 ag inactive, ssDAF12 agonist inactive, DAX1 inh-2 inactive and SMARCA2 activ inactive.
`CCC/C=N/Nc1nc2ccccc2s1` gave DAX1 inh-1 inactive, hcDAF-12 act inactive, hgDAF-12 ag inactive, ssDAF12 agonist inactive, DAX1 inh-2 inactive and SMARCA2 activ inactive.
CC(=O)Nc1cccc(Oc2cnc3ccccc3n2)c1 was read as DAX1 inh-1 4.6, hcDAF-12 act inactive, hgDAF-12 ag inactive, ssDAF12 agonist inactive, DAX1 inh-2 inactive and SMARCA2 activ inactive.
Screening CCN(C(=O)C1CCN(c2ncccn2)CC1)c1ccccc1 returned hcDAF-12 act inactive, hgDAF-12 ag inactive, ssDAF12 agonist inactive, DAX1 inh-2 inactive and SMARCA2 activ inactive.
Screening Cc1ccc(CNC(=O)c2cc3c(=O)n(C)c4ccccc4c3n2C)cc1 returned DAX1 inh-1 5.6, hcDAF-12 act inactive, hgDAF-12 ag inactive, ssDAF12 agonist inactive, DAX1 inh-2 inactive and SMARCA2 activ inactive.
`CC(=O)Nc1nc2ncccn2c1-c1ccc(F)c(F)c1` gave hcDAF-12 act inactive, hgDAF-12 ag inactive, ssDAF12 agonist inactive, DAX1 inh-2 inactive and SMARCA2 activ inactive.
`Cc1ccc(S(=O)(=O)N2CCOCC2)cc1C(=O)OCC(=O)c1c(N)n(C)c(=O)n(C)c1=O` gave DAX1 inh-1 inactive, hcDAF-12 act inactive, hgDAF-12 ag inactive, ssDAF12 agonist inactive, DAX1 inh-2 inactive and SMARCA2 activ inactive.
For Cc1ccc(C(=O)N2CCN(C)CC2)cc1[N+](=O)[O-] the results were DAX1 inh-1 4.6, hcDAF-12 act inactive, hgDAF-12 ag inactive, ssDAF12 agonist inactive, DAX1 inh-2 inactive and SMARCA2 activ inactive.
For NC(=O)CSc1nnc2ccc(-c3ccc(Cl)cc3)nn12 the results were DAX1 inh-1 inactive, hcDAF-12 act inactive, hgDAF-12 ag inactive, ssDAF12 agonist inactive, DAX1 inh-2 inactive and SMARCA2 activ inactive.
`COC(=O)[C@]12C=CCN1[C@H](c1ccc(OC)c(OC)c1)c1c(c3ccccc3n1S(=O)(=O)c1ccc(C)cc1)C2` gave hcDAF-12 act inactive, hgDAF-12 ag inactive, ssDAF12 agonist 3.8, DAX1 inh-2 inactive and SMARCA2 activ inactive.
`Cc1ccc(OCC(=O)NC(=S)Nc2cccc(C)n2)cc1` gave DAX1 inh-1 7.8, hcDAF-12 act inactive, hgDAF-12 ag inactive, ssDAF12 agonist inactive, DAX1 inh-2 inactive and SMARCA2 activ inactive.
`C[C@H](CO)N1C[C@H](C)[C@@H](CN(C)C(=O)Nc2cccc(F)c2)OCc2cn(nn2)CCCC1=O` gave hcDAF-12 act inactive, hgDAF-12 ag inactive, ssDAF12 agonist inactive, DAX1 inh-2 inactive and SMARCA2 activ inactive.
Cc1cc(C)cc(-n2ncc3c2CCCC3NC(=O)c2csnn2)c1 (stereo not given) was read as DAX1 inh-1 inactive, hcDAF-12 act inactive, hgDAF-12 ag inactive, ssDAF12 agonist inactive, DAX1 inh-2 4.5 and SMARCA2 activ inactive.
COC(=O)[C@]12C[C@H](CC(=O)NCC34CC5CC(CC(C5)C3)C4)C(=O)N(Cc3cccc4ccccc34)C1=C[C@H](COCc1ccccc1)O[C@@H]2C was read as hcDAF-12 act inactive, hgDAF-12 ag inactive, ssDAF12 agonist inactive, DAX1 inh-2 inactive and SMARCA2 activ inactive.
NC(=O)c1ccc(NC(=O)COC(=O)CC2Sc3ccccc3NC2=O)cc1 (stereo not given) was read as DAX1 inh-1 inactive, hcDAF-12 act inactive, hgDAF-12 ag inactive, ssDAF12 agonist 1.2, DAX1 inh-2 inactive and SMARCA2 activ inactive.
`c1ccc(CN2CCN(c3ncnc4sccc34)CC2)cc1` gave hcDAF-12 act inactive, hgDAF-12 ag inactive and ssDAF12 agonist inactive.
For CC(C)(C)c1cc(NC(=O)c2c(F)cccc2Cl)n(-c2ccccc2)n1 the results were DAX1 inh-1 4.5, hcDAF-12 act inactive, hgDAF-12 ag inactive, ssDAF12 agonist inactive, DAX1 inh-2 inactive and SMARCA2 activ inactive.
For CCOC(=O)c1c(-c2ccccc2)csc1NC(=O)CCN1CCOCC1 the results were DAX1 inh-1 inactive, hcDAF-12 act inactive, hgDAF-12 ag inactive, ssDAF12 agonist inactive, DAX1 inh-2 inactive and SMARCA2 activ inactive.
COc1ccc2nc(Nc3sc4c(c3C(N)=O)CCCC4)sc2c1 was read as DAX1 inh-1 inactive, hcDAF-12 act 6.4, hgDAF-12 ag inactive, ssDAF12 agonist inactive, DAX1 inh-2 inactive and SMARCA2 activ inactive.
`Cc1ccc(-c2[nH]ncc2/C=N/n2c(COc3ccccc3C)nc3ccccc3c2=O)cc1` gave DAX1 inh-1 inactive, hcDAF-12 act inactive, hgDAF-12 ag 13, ssDAF12 agonist inactive, DAX1 inh-2 inactive and SMARCA2 activ inactive.
Screening CCC[C@H]1[C@@H](NC(=O)NCC)CC[C@@]23CCCN2C(=O)CCC[C@@H]13 returned hcDAF-12 act inactive, hgDAF-12 ag inactive and ssDAF12 agonist inactive.
For O=c1oc2ccccc2c(N2CCCCC2)c1[N+](=O)[O-] the results were DAX1 inh-1 inactive, hcDAF-12 act inactive, hgDAF-12 ag inactive, ssDAF12 agonist inactive, DAX1 inh-2 inactive and SMARCA2 activ inactive.
`CC(C)Cn1c(Br)nc2c1c(=O)n(CCC#N)c(=O)n2C` gave DAX1 inh-1 4.3, hcDAF-12 act inactive, hgDAF-12 ag inactive, ssDAF12 agonist inactive, DAX1 inh-2 inactive and SMARCA2 activ inactive.
`CC(c1ccccc1)c1nnc(N)s1` (stereo not given) gave DAX1 inh-1 4.7, hcDAF-12 act inactive, hgDAF-12 ag inactive, ssDAF12 agonist inactive, DAX1 inh-2 inactive and SMARCA2 activ inactive.
`Cc1cc(Cl)ccc1OCCn1cncn1` gave DAX1 inh-1 inactive, hcDAF-12 act 6.0, hgDAF-12 ag inactive, ssDAF12 agonist inactive, DAX1 inh-2 inactive and SMARCA2 activ inactive.
`O=C(c1cc(Cl)ccc1F)N1CCCC(c2nc(-c3cccs3)no2)C1` (stereo not given) gave hcDAF-12 act inactive, hgDAF-12 ag inactive, ssDAF12 agonist inactive, DAX1 inh-2 inactive and SMARCA2 activ inactive.
For CN(CCOC(=O)c1cc2ccccc2o1)C1CN(Cc2cn(Cc3ccc([N+](=O)[O-])cc3)nn2)S(=O)(=O)C1 (stereo not given) the results were hcDAF-12 act inactive, hgDAF-12 ag inactive, ssDAF12 agonist inactive, DAX1 inh-2 inactive and SMARCA2 activ inactive.
Screening O=C1NC(c2ccccc2)=N/C1=C/c1ccco1 returned DAX1 inh-1 inactive, hcDAF-12 act inactive, hgDAF-12 ag inactive, ssDAF12 agonist 1.0, DAX1 inh-2 inactive and SMARCA2 activ inactive.
For COC(=O)c1[nH]c2c(c1C)C(=O)CC(c1ccccc1)C2 (stereo not given) the results were DAX1 inh-1 inactive, hcDAF-12 act inactive, hgDAF-12 ag inactive, ssDAF12 agonist inactive, DAX1 inh-2 inactive and SMARCA2 activ inactive.
Nn1c(SCc2ccc([N+](=O)[O-])cc2)nnc1-c1cc(-c2ccccc2)n[nH]1 was read as hcDAF-12 act inactive, hgDAF-12 ag inactive, ssDAF12 agonist inactive, DAX1 inh-2 inactive and SMARCA2 activ inactive.
For CCC1(C)NC(C(=O)O)Cc2c1[nH]c1ccccc21 (stereo not given) the results were DAX1 inh-1 inactive, hcDAF-12 act inactive, hgDAF-12 ag inactive, ssDAF12 agonist 1.7, DAX1 inh-2 inactive and SMARCA2 activ inactive.
